Screen size: about 290,000 compounds; about 3,000 (1%) were called active. Rule as the data show it: active = inhibition mostly above about 36% (no sharp cut-off); inactive = mostly below about 34%. Shown is part of a subset that was picked to be rich in actives.
Assay: inhibition of NOD1-driven NF-kB reporter – cell-based, luminescence, uHTS, primary screen (AID 1578);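 also: HEK-293T reporter cells stimulated with the NOD1 agonist gamma-tri-DAP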
Settings: NOD1-driven NF-kB luciferase reporter cells, at 4 µM, stronger effect = higher value

Question: With COc1ccc(Cc2nc3ccc(C(=O)NC(C)c4cnn(C)c4)cc3o2)cc1 (stereo unspecified) as the compound, how does the inhibition read?
Answer: -4.3% (inactive)

Question: For COc1ccc(N2CC(C(=O)N3CCN(C)CC3)CC2=O)cc1 (stereo unspecified), which inhibition is on record?
Answer: 3.9% (inactive)

Question: For CC(C)n1c(O)c(N=NC(=O)CNC(=O)c2cccnc2)c2ccccc21, which inhibition is on record?
Answer: -19.7% (inactive)

Question: For COc1ccc(CCNC(=O)c2ccc3c(c2)N(Cc2ccc(C)cc2)CCS3)cc1OC, which inhibition is on record?
Answer: 8.4% (inactive)

Question: For CCC(=O)Nc1cccc(-c2cnc3ccccc3n2)c1, which inhibition is on record?
Answer: -54.6% (inactive)

Question: Which inhibition does the source give for COc1ccc(N(CC(=O)NCc2ccccc2)S(=O)(=O)c2c(C)nn(C)c2C)cc1 here?
Answer: -15.5% (inactive)

Question: For CN(Cc1ccccc1F)c1nc(-c2cccs2)nc2ccccc12, which inhibition is on record?
Answer: 67.9% (active)

Question: For COC(=O)c1cn(NC(=O)c2ccc([N+](=O)[O-])cc2Cl)c(=O)c2ccccc12, which inhibition is on record?
Answer: -35.6% (inactive)

Question: For Cc1cc(C2=NNC(=NC3CC3)SC2)c(C)n1-c1ccccc1F, which inhibition is on record?
Answer: 96.7% (active)

Question: Which inhibition does the source give for Cc1c(C)c2ccc(OCC(=O)NC(Cc3ccc(Cl)cc3)C(=O)O)cc2oc1=O (stereo unspecified) here?
Answer: -25% (inactive)

Question: Which inhibition does the source give for CC(=O)Nc1ccc(C2=NNC(=Nc3cccc(S(=O)(=O)N(C)C)c3)SC2)cc1 here?
Answer: -32.6% (inactive)

Question: With CCOc1cc(/C=C2\COc3ccccc3C2=O)cc(Br)c1OCC(=O)N(C)C as the compound, how does the inhibition read?
Answer: 54.9% (active)

Question: With Cc1ccc(C2=NN(C(=O)CCl)C(c3ccco3)C2)o1 (stereo unspecified) as the compound, how does the inhibition read?
Answer: -45.6% (inactive)

Question: For O=C(Nc1ccccc1)c1ccc(CN2CCc3ccccc3C2)cc1, which inhibition is on record?
Answer: 37.2% (inactive)

Question: Which inhibition does the source give for CCOc1ccc(NC(=O)Nc2cccc(C(=O)O)c2)cc1 here?
Answer: 97.4% (active)

Question: Which inhibition does the source give for Cc1ccc(NC(=O)Cn2ncc3c([nH]c4ccccc43)c2=O)cc1Cl here?
Answer: 1.5% (inactive)

Question: For COC(=O)C1=C(C)NC(C)=C(C(=O)OC)C1c1ccco1, which inhibition is on record?
Answer: -5.8% (inactive)

Question: With N#CCCN(C(=O)Nc1ccc(Cl)cc1)c1ccccc1 as the compound, how does the inhibition read?
Answer: -13% (inactive)

Question: With OC(CNCCc1ccc(Cl)cc1)COc1cc(Cl)ccc1Cl (stereo unspecified) as the compound, how does the inhibition read?
Answer: -10.1% (inactive)

Question: Which inhibition does the source give for COc1ccccc1N(CC(=O)Nc1ccccc1C)S(C)(=O)=O here?
Answer: -26.9% (inactive)

Question: For COc1cc(/C=C2/SC(=S)NC2=O)ccc1OS(=O)(=O)c1ccc(C)cc1, which inhibition is on record?
Answer: 93.4% (active)

Question: Which inhibition does the source give for COc1ccc(/C(O)=C2/C(=O)C(=O)N(c3ccccn3)C2c2ccc(C(C)C)cc2)cc1 (stereo unspecified) here?
Answer: -7.2% (inactive)

Question: With Cc1cccc(C)c1OCCN1C(=O)NC(C)(c2ccccc2)C1=O (stereo unspecified) as the compound, how does the inhibition read?
Answer: -8.3% (inactive)

Question: For Cc1oc(-c2ccccc2)cc1C(=O)NC(Cc1c[nH]c2ccccc12)C(=O)O (stereo unspecified), which inhibition is on record?
Answer: -35.2% (inactive)

Question: Which inhibition does the source give for CCN(CC)c1ccc(/C=C(\C#N)c2ccccn2)cc1 here?
Answer: -55.6% (inactive)

Question: Which inhibition does the source give for CCOP(=O)(OCC)/C(=N/OC(=O)c1ccccc1C)C(N)=O here?
Answer: -58.9% (inactive)

Question: For Cc1ccc(C2(CC(=O)O)CCOC(C)(C)C2)cc1 (stereo unspecified), which inhibition is on record?
Answer: 5.4% (inactive)

Question: For COc1ccc(OC)c(-c2cc(C3CCN(c4cc(Cl)nc(N)n4)CC3)[nH]n2)c1, which inhibition is on record?
Answer: 56.3% (active)

Question: With NC(=O)c1ccccc1NC(=O)c1ccccc1S(=O)(=O)c1ccccc1[N+](=O)[O-] as the compound, how does the inhibition read?
Answer: -18.3% (inactive)

Question: With COc1ccc(-c2nnc(SC(=O)N3c4ccccc4Sc4ccccc43)o2)cc1 as the compound, how does the inhibition read?
Answer: 65.2% (active)

Question: Which inhibition does the source give for CNC(=S)NNC(=O)c1sc2cc(C(F)(F)F)cnc2c1-c1ccccn1 here?
Answer: -34.8% (inactive)

Question: With O=C(c1cc2ccccc2oc1=O)N(Cc1ccccc1)Cc1ccc2c(c1)OCO2 as the compound, how does the inhibition read?
Answer: 50.1% (active)

Question: For COc1ccc(CC(=O)NNC(=O)COc2ccc3ccccc3c2)cc1, which inhibition is on record?
Answer: -32% (inactive)

Question: For CCc1ccc(/C=C/c2c([N+](=O)[O-])c(=O)n(C)c(=O)n2C)cc1, which inhibition is on record?
Answer: 22.5% (inactive)

Question: For Cc1[nH]c(C)c(S(=O)(=O)NCc2ccc(Cl)cc2)c1C(=O)N1CCCC1, which inhibition is on record?
Answer: -23.5% (inactive)

Question: For Cc1cc(Cl)n2c(nc3ccccc32)c1C#N, which inhibition is on record?
Answer: -29.7% (inactive)

Question: With Nc1cc(N)nc(SCC(=O)Nc2ccccc2)n1 as the compound, how does the inhibition read?
Answer: 17.4% (inactive)

Question: For CC(C)N1C(=O)S/C(=C/c2ccc(Sc3nc4ccccc4[nH]3)o2)C1=O, which inhibition is on record?
Answer: 50.1% (inactive)

Question: With Clc1ccc(CN2CCC(Cc3ccccc3)CC2)cc1 as the compound, how does the inhibition read?
Answer: -18.7% (inactive)

Question: With C/C(=N\N=C(/N)SC1CC(=O)N(c2ccccc2)C1=O)c1cccs1 (stereo unspecified) as the compound, how does the inhibition read?
Answer: 15.7% (inactive)

Question: With O=C(/C=C/c1ccc(OCc2ccccc2)c(OCc2ccccc2)c1)c1cccnc1 as the compound, how does the inhibition read?
Answer: 87.9% (active)

Question: With COc1cc2cc(Br)cc(Br)c2nc1C as the compound, how does the inhibition read?
Answer: 37.7% (inactive)

Question: For O=C(CS(=O)(=O)c1cn(CC(=O)N2CCCC2)c2ccccc12)Nc1ccccc1, which inhibition is on record?
Answer: -8.1% (inactive)

Question: With COc1cccc(/C=C/c2ccc3cccc(O)c3n2)c1 as the compound, how does the inhibition read?
Answer: 7.9% (inactive)

Question: For c1ccc(Cc2nnc3sc(C4COc5ccccc5O4)nn23)cc1 (stereo unspecified), which inhibition is on record?
Answer: 107% (active)

Question: Which inhibition does the source give for O=C(O)/C=C/c1ccc(-n2ccnc2)cc1 here?
Answer: 1.1% (inactive)

Question: For Cc1cc(C(=O)COC(=O)c2ccc3c(c2)OCO3)c(C)n1Cc1cccs1, which inhibition is on record?
Answer: -27.2% (inactive)

Question: Which inhibition does the source give for OCc1nnn(-c2ccccc2)c1CO here?
Answer: -4.1% (inactive)

Question: For CCC(=O)NC(=S)Nc1cccc(Cl)c1N1CCCC1, which inhibition is on record?
Answer: 55.9% (active)

Question: With CCC(=O)Nc1sc2c(c1C(N)=O)CCC2 as the compound, how does the inhibition read?
Answer: 0.4% (inactive)

Question: With COc1cccc(OCc2cc(C(=O)NCc3ccc4c(c3)OCO4)no2)c1 as the compound, how does the inhibition read?
Answer: -60.1% (inactive)

Question: With CCOC(=O)CN1C(=O)S/C(=C\c2ccc3c(c2)OCO3)C1=O as the compound, how does the inhibition read?
Answer: 16.9% (inactive)

Question: With O=C(O)CCCC(=O)Nc1ccc(N=Nc2ccccc2)cc1 as the compound, how does the inhibition read?
Answer: -13.6% (inactive)

Question: With O=C(Nc1ccccc1)Nc1cc(OCC(F)(F)F)cc(OCC(F)(F)F)c1 as the compound, how does the inhibition read?
Answer: -5.2% (inactive)

Question: With COc1cccc(CNC(=O)N2CCN(S(=O)(=O)c3ccc(Cl)cc3)CC2)c1 as the compound, how does the inhibition read?
Answer: 12.4% (inactive)

Question: Which inhibition does the source give for CN1CCN(S(=O)(=O)c2cccc(C(=O)Nc3sc4c(c3-c3nc5ccccc5[nH]3)CCCC4)c2)CC1 here?
Answer: -16% (inactive)

Question: For CCCCNc1nc2ccccc2n1CC(=O)Nc1ccc2c(c1)OCCO2, which inhibition is on record?
Answer: -11.5% (inactive)

Question: Which inhibition does the source give for COCc1cc(C2C(C(=O)c3ccco3)=C(O)C(=O)N2CCOCCO)ccc1O (stereo unspecified) here?
Answer: -32.2% (inactive)

Question: Which inhibition does the source give for C/C(=N\NC(=O)C1(C)CC1(Br)Br)c1cccc(NC(=O)c2ccc(C)o2)c1 (stereo unspecified) here?
Answer: 89.8% (active)

Question: Which inhibition does the source give for C/C(CCc1ccc2c(c1)OCO2)=N\N=C1\NC(=O)CC(C(=O)Nc2ccc(Cl)cc2)S1 (stereo unspecified) here?
Answer: 3.3% (inactive)

Question: Which inhibition does the source give for CC(=O)N(C)c1cccc(-c2ccc3nnc(C)n3n2)c1 here?
Answer: -5.9% (inactive)

Source: PubChem BioAssay AID1578 (Sanford-Burnham Center for Chemical Genomics, 2009)
